# Results as given in PubChem BioAssay (NCI).
# The panel holds about 83,000 compounds, 20% with a hit somewhere; the sample as a whole holds those more often.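 A percent growth of 40 corresponds to 60% growth inhibition; 0 means no net growth; -100 means all cells died. Active threshold: below 10.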 Calls of active or inactive are those of the source.
# System: UACC-257 melanoma
# Test: NCI-60 one-dose screen, 48 h (100 = growth as untreated, 0 = no growth, -100 = all killed)
# Details: 10 µM unless noted
row,Compound,growth
1,O=C(/C=C/c1ccc2ccccc2c1)Nc1ncc(Cc2ccccc2)s1,94.8% (inactive)
2,O=C1c2cc3c(cc2-c2c1c1ccc(F)cc1c(=O)n2CCCN1CCOCC1)OCO3,62.7% (inactive)
3,C=C1CC[C@@H](C(=O)OC)Cc2nc(C)ccc21,94.4% (inactive)
4,CCN1CCN(C(=O)[C@]23CCC(C)(C)C[C@@H]2C2=CC[C@@H]4[C@@]5(C)C/C(=C/c6cccnc6)C(=O)C(C)(C)[C@@H]5CC[C@@]4(C)[C@]2(C)CC3)CC1,3.05% (active)
5,CC(C)(C)c1cc(-n2c(-c3ccc(Cl)cc3)nc3cc(C(=O)Nc4ccc(Cl)cc4)ccc32)n[nH]1,81.1% (inactive)
6,Fc1ccc(Nc2nnc(-c3ccc(Cl)cc3)o2)cc1,88.9% (inactive)
7,O=C1/C(=C\c2ccc(Br)o2)SC(=S)N1CCc1ccc(O)cc1,77.2% (inactive)
8,CC(=O)c1c(C)[nH]c(-c2nc3ccc(N4CCN(C)CC4)cc3[nH]2)c1-c1ccc2c(c1)OCCO2,48.2% (inactive)
9,COc1ccc2[nH]c(-c3ccc(Cl)cc3)cc(=O)c2c1,98% (inactive)
10,CCC1C(=O)COC1=O (centres undefined),81.8% (inactive)
11,C=C(C)[C@@H]1CC[C@]2(C)[C@H](CC[C@@H]3[C@H]4[C@H]5OC[C@@]4(CCC5(C)C)CC[C@]32C)[C@@]1(C)CCCN,101% (inactive)
12,CN1CCN(CCOc2ccc(-c3cnc4c(-c5cccc(F)c5)cnn4c3)cc2)CC1,67.1% (inactive)
13,Cc1cc(N(CCNc2ccnc3cc(Cl)ccc23)Cc2ccco2)nc(Cl)n1,-29.2% (active)
14,COc1ccc(CCN2C(=O)C(C)(C)SC2=S)cc1OC,98.9% (inactive)
15,Cc1cc2nc3c4cc(O)ccc4n(CCN(C)C)c3nc2cc1C,-15.1% (active)
16,CCCCC(=O)OC1CCCCC1C (centres undefined),78.5% (inactive)
17,COc1ccc2c(c1)c(-c1nc(-c3c[nH]c4ncccc34)cs1)cn2CCCN1CCCCC1,71.8% (inactive)

row,Compound,growth
1,CC(=O)c1c(C)[nH]c(-c2nc3ccc(N4CCN(C)CC4)cc3[nH]2)c1-c1ccc(OCC2CCOCC2)cc1,30.8% (inactive)
2,Cc1nc([P+](c2ccccc2)(c2ccccc2)c2ccccc2)c(Sc2sc(-c3ccccc3)nc2[P+](c2ccccc2)(c2ccccc2)c2ccccc2)o1,8.5% (active)
3,NNC(=O)c1nc2ccccc2[nH]1,65.9% (inactive)
4,O=P(O)(c1ccccc1)c1ccccc1I,76.5% (inactive)
5,COc1ccc(OC)c(-c2c(C#N)c(-c3ccco3)nc3c2c(-c2ccccc2)nn3-c2ccccc2)c1,99.7% (inactive)
6,Clc1cc(Cl)cc(Nc2ccc3c(OCCCN4CCOCC4)cccc3n2)c1,73.2% (inactive)
7,N#CC1=C(N)Oc2c(c(N)nn2-c2ccccc2)C1c1ccc(Cl)cc1Cl (centres undefined),104% (inactive)
8,CC(C)(C)c1ccc(OCCCCCCCN2CCNCC2)cc1,48.2% (inactive)
9,Cc1cc(Cl)nc(N(CCCNc2ccnc3cc(Cl)ccc23)Cc2ccco2)n1,23.3% (inactive)
10,CC1(C)NCCC[C@]2(C)[C@H]3CC[C@@H]4[C@H]5[C@H](C(=O)/C=C/c6ccccn6)CC[C@]5(CO)CC[C@@]4(C)[C@]3(C)CC[C@@H]12,64% (inactive)
11,NCCNc1nc(-c2ccccc2)nc2nc(-c3ccccc3)oc12,111% (inactive)
12,COc1cnc2c(c1)C(=O)c1c-2n(CCCNC(C)C)c(=O)c2cc([N+](=O)[O-])ccc12,-67% (active)
13,COc1cnc2c(c1)C(=O)c1c-2n(CCCNC2=NCCS2)c(=O)c2cc([N+](=O)[O-])ccc12,35.4% (inactive)
14,COc1cc2nc(Cl)nc(Nc3cccc(C(=O)/C=C/c4ccccc4)c3)c2cc1OC,96.5% (inactive)
15,CC1(C)C(=O)/C(=C\c2ccco2)C[C@]2(C)[C@H]3CC[C@@H]4[C@@H](C(=O)/C=C/c5ccco5)CC[C@@]4(C)[C@]3(C)CC[C@@H]12,16.8% (inactive)
16,CCCC1CCCCN1C(=O)OCC(C)C (centres undefined),110% (inactive)
17,Cc1ccc(-c2nn(Cc3cn(-c4cc(C)nc5ccccc45)nn3)c3ncnc(N)c23)cc1,42.5% (inactive)

# System: M14 melanoma
# Test: as above
# Details: 10 µM unless noted
row,Compound,growth
1,O=C1c2cc3c(cc2-c2c1c1ccc(F)cc1c(=O)n2CCCN1CCOCC1)OCO3,23.2% (inactive)
2,C=C1CC[C@@H](C(=O)OC)Cc2nc(C)ccc21,105% (inactive)
3,CCN1CCN(C(=O)[C@]23CCC(C)(C)C[C@@H]2C2=CC[C@@H]4[C@@]5(C)C/C(=C/c6cccnc6)C(=O)C(C)(C)[C@@H]5CC[C@@]4(C)[C@]2(C)CC3)CC1,34.4% (inactive)
4,Cc1cc(N(CCNc2ccnc3cc(Cl)ccc23)Cc2ccco2)nc(Cl)n1,-64.9% (active)
5,COc1ccc(CCN2C(=O)C(C)(C)SC2=S)cc1OC,98.4% (inactive)
6,Cc1cc2nc3c4cc(O)ccc4n(CCN(C)C)c3nc2cc1C,-33.7% (active)
7,CCCCC(=O)OC1CCCCC1C (centres undefined),95.4% (inactive)
8,Cc1nc([P+](c2ccccc2)(c2ccccc2)c2ccccc2)c(Sc2sc(-c3ccccc3)nc2[P+](c2ccccc2)(c2ccccc2)c2ccccc2)o1,15.5% (inactive)
9,NNC(=O)c1nc2ccccc2[nH]1,92.4% (inactive)
10,CC(C)(C)c1ccc(OCCCCCCCN2CCNCC2)cc1,45.2% (inactive)
11,Cc1cc(Cl)nc(N(CCCNc2ccnc3cc(Cl)ccc23)Cc2ccco2)n1,-6.17% (active)
12,NCCNc1nc(-c2ccccc2)nc2nc(-c3ccccc3)oc12,97.8% (inactive)
13,COc1cc2nc(Cl)nc(Nc3cccc(C(=O)/C=C/c4ccccc4)c3)c2cc1OC,51.2% (inactive)
14,CC1(C)C(=O)/C(=C\c2ccco2)C[C@]2(C)[C@H]3CC[C@@H]4[C@@H](C(=O)/C=C/c5ccco5)CC[C@@]4(C)[C@]3(C)CC[C@@H]12,23.9% (inactive)
15,CCCC1CCCCN1C(=O)OCC(C)C (centres undefined),109% (inactive)
